Shown are actives, neighbours in structure and some others; about 19% of the full set was active somewhere.
HT1080NT lethal: kills 2HG-producing HT-1080-NT fibrosarcoma cells; HT-1080-NT fibrosarcoma viability, CellTiter-Glo ATP luminescence, 48 h; Potency, µM (titrated, usually from 46.1 µM), for the others: at the highest dose activity, negative = less viability, actives largely listed as cytotoxic; actives 1.6% (n = 360,000);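 further: NT is the 2HG producing partner of a matched IDH1 knockdown line; potency means the concentration at half of the fitted maximal effect; 0% = DMSO-treated cells and -100% = media-only wells without cells; nearly all actives have a fitted effect of over 55% in size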
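HT-1080-NT fibrosarcoma cells (2HG-overproducing), 750 cells/well in RPMI with 5% FBS, dosed after 2 h and incubated 48 h at 37C. CellTiter-Glo luminescence normalized to DMSO and no-cell wells; concentration-response curves fitted and classed.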
DT40 TDP1 CPT: DT40-hTDP1 cell growth loss with CPT. chicken DT40 Tdp1-/-;hTDP1 cells + 20 nM CPT, ATP luminescence, 48 h. Potency, µM (series often up to 46.2 µM), without a hit: at the top dose activity change, negative = growth inhibition, most hits filed as inhibitors. actives 12% (n = 420,000); further: potency means the concentration at half of the fitted maximal effect; nearly all actives have a fitted effect of over 55% in size
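Cell growth measured by CellTiter-Glo luminescence after a minimum 48 h, 37 C compound exposure with 20 nM CPT in Tdp1-knockout DT40 cells stably expressing hTDP1, seeded 400/well; qHTS titration format.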
IL1B secr inh: inhibitors of inflammasome signaling (IL-1 beta secretion). THP-1 LPS/ATP IL-1B secretion, AlphaLISA, 16 h; active compounds read low. activity change, % at 57.5 µM. actives 4.7% (n = 360,000); in the data active means activity change below about -50%; inconclusive means mostly about -30% to -49%
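Secreted IL-1B measured by AlphaLISA bead assay after 16 h compound exposure of THP-1 cells; compounds (final up to 57.5 uM) added 1 h before LPS (250 ng/mL) and ATP (1.25 mM) stimulation; lower signal means less secretion.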
ELG1 repair inh: ELG1-dependent DNA repair inhibition; Potency, µM (top dose mostly 46.1 µM), without a hit: at the highest dose activity change, negative = inhibition, hits mostly inhibitors; AID 504467; actives 2.3% (n = 330,000); HEK293T ELG1-luciferase reporter, luminescence, 16 h; DNA damage induced by 5-fluorouridine; further: potency means the concentration at half of the fitted maximal effect; nearly all actives have a fitted effect of over 55% in size
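HEK293T cells expressing luciferase-tagged ELG1 (2,000/well) received 5-Fluorouridine plus compound or DMSO for 16 hr at 37 °C. Luciferase was read by ONE-Glo luminescence after 30 min at room temperature.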
HT1080 IDH1KD tx: toxicity to HT-1080 IDH1 knockdown cells (counter line) | actives 2% (n = 360,000) | HT-1080 IDH1 knockdown viability, ATP luminescence, 48 h | AID 686971 | Potency, µM (doses to about 46.1 µM), inactives show at the top dose activity, negative = toxicity, actives largely listed as cytotoxic;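 further: potency means the concentration at half of the fitted maximal effect; 0% = DMSO wells and -100% = cell-free medium wells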
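Using the IDH1-knockdown HT-1080 line run in the same batch and compound series as the NT line, viability after 48 h at 37 °C was determined by CellTiter-Glo luminescence and expressed as % activity.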
DT40 TDP1 no CPT: qHTS for Inhibitors of human tyrosyl-DNA phosphodiesterase 1 (TDP1): qHTS in cells in absence of CPT; actives 15% (n = 420,000); AID 686978, 2013; Potency, µM (doses to about 46.2 µM), without a hit: top-dose activity change, negative = growth inhibition, most hits filed as inhibitors; DT40 Tdp1-/- hTDP1 cells, no CPT, ATP luminescence, 48 h; further: potency means the concentration at half of the fitted maximal effect; nearly all actives have a fitted effect of over 55% in size
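Stably hTDP1-transfected Tdp1-null chicken DT40 cells were treated with library compounds minus camptothecin and grown for at least 48 hr at 37 °C, after which cellular ATP was quantified by luminescence.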
Numbers without * were called inactive; ? = inconclusive; · = not tested or not shown; [ ] = remark or other dose. Unless noted, the call rests on the fitted dose curve; in most records, active means well fitted curve in the direction sought with a large enough effect; inconclusive means small, poorly fitted or top-dose-only effect, or another doubt; inactive means no such curve, though single readings can be large; an effect the other way counts as inactive or inconclusive. Unless noted, on the % scale 0 is the no-effect control and ±100 the full control effect.

SMILES	HT1080NT lethal	DT40 TDP1 CPT	IL1B secr inh	ELG1 repair inh	HT1080 IDH1KD tx	DT40 TDP1 no CPT
N/C(=N\OC(=O)c1cccc2ccccc12)c1ccccn1	?	?	29.7	?	25.9µM*	?
CC(=O)c1cccc(NC(=O)CCS(=O)(=O)c2ccc(Br)s2)c1	12.1%	6.8%	120.6	-16.9%	5.3%	?
S=c1cnc2ccccc2[nH]1	7.2%	?	3.7	1.2%	19.1%	?
Cc1cc(C(c2nnnn2Cc2ccccc2)N2CCOCC2)c(C)n1-c1ccc2c(c1)OCO2 (stereo not drawn)	?	?	-96.6*	-17.0%	10µM*	16.4µM*
Cc1ccc(-n2c(SCC(=O)Nc3c(C)cccc3C)nc(O)c(C)c2=O)cc1	·	1.5%	·	·	·	-6.7%
COc1ccc(CNC(=O)C2(C)Cc3ccccc3C(=O)O2)cc1 (stereo not drawn)	7.7%	2.2%	-4.7	11.6%	1.9%	-28.9%
Cc1ccc(OCCN2CCN(c3ncnc4sc(C)c(C)c34)CC2)cc1	-21.3%	3.66µM*	?	?	-26.2%	3.66µM*
CCCSc1ccc([C@H]2N[C@@](C)(C(=O)OC)[C@H]3C(=O)N(C)C(=O)[C@@H]23)cc1	10.2%	-29.4%	13.4	-3.7%	6.2%	-29.8%
Cc1ccc(/C=N\NC(=O)CCc2n[nH]c(=O)[nH]c2=O)o1	3.4%	?	2.4	0.2%	4.7%	?
CCOC(=O)c1sc2ncn(CC(=O)Nc3ccc(F)cc3F)c(=O)c2c1C	·	2.0%	·	·	·	4.8%
Cc1ccc(C)c(Cn2nc(-c3cc(C)ccc3C)ccc2=O)c1	?	?	?	?	18.4µM*	20.6µM*
Cc1ccc(NC(=O)Cn2c(-c3ccc(F)cc3)cnc2SCC(=O)Nc2c(C)cccc2C)cc1	-28.9%	10.3µM*	1.7	?	?	11.6µM*
CCOc1ccc(S(=O)(=O)N(CC(=O)NC2CCCCC2C)Cc2ccco2)cc1 (stereo not drawn)	1.5%	14.6µM*	?	?	-5.0%	25.9µM*
COCCN(Cc1ccccc1)C(=O)c1cc(S(=O)(=O)N2CCCCCC2)ccc1OC	-3.1%	?	-11.1	-5.4%	3.3%	?
C/C(=N\O)C(=O)NCc1ccccn1	10.7%	-11.0%	16.8	10.8%	9.4%	-3.9%
CCCCCCCCCCC(C)(C)C(=O)Nc1c(OC)cc(OC)cc1OC	·	10µM*	·	·	·	10µM*
O=C1NCCOC(=O)[C@H](Cc2ccc(F)cc2)C/C=C\C[C@H]1CC(=O)N(CCO)Cc1ccccc1	7.2%	8.2µM*	6.3	?	3.4%	9.2µM*
CCOC(=O)c1ccc(Nc2nc3nonc3nc2Nc2cccc(C)c2C)cc1	·	2.59µM*	·	·	·	2.06µM*
CCOC(=O)CSc1c(-c2cccs2)[nH]c2ccccc12	18.4µM*	22.5%	8.1	-13.4%	?	-16.2%
Cc1onc(-c2ccc(Cl)cc2Cl)c1-c1csc(N/N=C/c2ccccc2Cl)n1	15.2%	?	-19.8	-16.4%	-12.1%	11.6µM*
Cc1cc(C)c2c(CN3CCN(Cc4ccc5c(c4)OCO5)CC3)cc(=O)oc2c1	-3.7%	?	-3.2	?	-2.1%	16.4µM*
CCN(Cc1ccccc1)C(=O)Cn1c(=O)n(-c2ccc(Cl)cc2)c(=O)c2c(C)c(C(=O)N(C)C)sc21	·	-11.6%	·	·	·	?
CN(C)C(=O)CCc1ccc2c3c([nH]c2c1)[C@]1(C)[C@@H](C(=O)N2CCCCC2)C[C@H](CC(=O)NCC24CC5CC(CC(C5)C2)C4)C(=O)N1CC3	-17.1%	9.2µM*	?	?	-19.4%	13µM*
CCCOc1ccc(-c2csc3nc[nH]c(=O)c23)cc1	4.2%	?	-7.5	?	6.3%	?
CCOc1ccc(OCC)c(NS(=O)(=O)c2c(C)[nH]c(=O)[nH]c2=O)c1	·	-4.2%	·	·	·	-11.1%
SMILES	HT1080NT lethal	DT40 TDP1 CPT	IL1B secr inh	ELG1 repair inh	HT1080 IDH1KD tx	DT40 TDP1 no CPT
COc1ccc2c(c1)c(C(O)CN1CCC(Cc3ccccc3)CC1)c(C)n2C (stereo not drawn)	-3.1%	?	-89.6*	-25.6%	-0.8%	?
CC(=O)OC1C=CCC2C(=O)c3cccc(O)c3C(O)C12 (stereo not drawn)	-4.0%	-9.2%	-5.8	·	-0.2%	?
CCN(CCCNC(=O)CCn1c(=S)[nH]c2cc3c(cc2c1=O)OCO3)c1cccc(C)c1	0.9%	?	48.6	26.7%	0.6%	0.0%
Cc1cc(N/N=C/c2ccccc2)nc(N2CCOCC2)n1	0.2%	1.0%	-23.3	0.0%	-18.6%	-5.2%
COc1cccc(/C=N/NC(=O)c2ccc(COc3ccc(Cl)cc3Cl)o2)c1	?	-9.6%	-1.0	0.0%	-6.2%[9.24 µM]	-6.6%
CN(C)C=Nc1c(I)cc(I)c(CCC(=O)O)c1I	·	-4.0%	·	·	·	3.5%
COc1ccc(/C=N/Nc2nc(N3CCCC3)nc(N3CCCC3)n2)cc1O	-7.2%	-21.6%	10.1	?	-8.8%	?
CN(C)/C=N/C(=S)Nc1ccc(Cl)cc1Cl	1.6%	5.8%	-77.1*	?	2.7%	?
CCCC(=O)N1CCC1(C)C(=O)NS(=O)(=O)c1cccs1 (stereo not drawn)	23.2%	6.2%	0.4	·	3.1%	0.4%
COc1ccccc1/C=C/CN1CCC(Oc2ccc(C(=O)N3CCCCC3)cc2)CC1	-2.7%	?	-56.8*	-24.6%	-15.6%	25.9µM*
CC1CN(C(=O)c2cccc(COc3ccc(Br)cc3)c2)CC(C)O1 (stereo not drawn)	-9.5%	20.6µM*	-14.7	?	-1.4%	13µM*
O=C(Cc1ccccc1)Nc1cc(C(=O)c2ccccc2)ccc1N1CCOCC1	-3.4%	-69.8%	65.5	25.9µM*	-1.8%	-86.4%
O=C(COc1ccc(F)cc1)Nc1nnc(SCc2cc(=O)n3ccccc3n2)s1	·	-9.2%	·	·	·	?
COC(=O)c1sccc1S(=O)(=O)N(CC(=O)Nc1cc(F)ccc1F)c1ccc(C)c(C)c1	·	?	·	·	·	13µM*
COc1nc(-c2ccccc2)cc(-c2ccc(OC)c(OC)c2)n1	-7.6%	?	-18.8	?	?	20.6µM*
